Experimental findings from PMC5540273 (PLoS ONE, 2017) are described below.

In assay [1] the test system is T1, RSK2(Kin.Dom.2-C-terminal).
T1 construct: gene RPS6KA3
The settings on record: n = 1.

Assay [2] concerns T2, RSK3(Kin.Dom.1-N-terminal).
T2 construct: gene RPS6KA2
Conditions: n = 1.

Assay [3] concerns T3, RSK3(Kin.Dom.2-C-terminal).
T3 construct: gene RPS6KA2
The settings on record: n = 1.

Assay [4] deals with T4, RSK4(Kin.Dom.1-N-terminal).
T4 construct: gene RPS6KA6
The settings on record: concentration: 1 μM, replicates: in singlicate; n = 1.

Assay [5] relates to T5, RSK4(Kin.Dom.2-C-terminal).
T5 construct: gene RPS6KA6
Conditions: n = 1.

Another assay deals with S6K1. Conditions: n = 1.
Another assay deals with SBK1. Conditions: n = 1.
The subject of a further assay is SGK2. Conditions: concentration: 1 μM, replicates: in singlicate; n = 1.
A further assay has as its system SGK3. Conditions: n = 1.
In the next assay the test system is SGK. Conditions: concentration: 1 μM, replicates: in singlicate; n = 1.
The test system of the next assay is SIK2. The settings on record: n = 1.
A further assay concerns SIK. The settings on record: concentration: 1 μM, replicates: in singlicate; n = 1.
The test system of another assay is SLK. Conditions: n = 1.
The next assay concerns T6, SNARK.
T6 construct: gene NUAK2
Conditions: n = 1.

The next assay relates to SNRK. The settings on record: concentration: 1 μM, replicates: in singlicate; n = 1.
The test system of a further assay is SRC. Conditions: n = 1.
A further assay relates to SRMS. The settings on record: concentration: 1 μM, replicates: in singlicate; n = 1.
The test system of the next assay is SRPK1. The settings on record: n = 1.
The next assay deals with SRPK2. The settings on record: concentration: 1 μM, replicates: in singlicate; n = 1.
Another assay deals with SRPK3. The settings on record: concentration: 1 μM, replicates: in singlicate; n = 1.
Where [6] appears, read: concentration: 1 μM, replicates: in singlicate.
[7] abbreviates: concentration: 1 μM,replicates: in singlicate, 1 µM.

Structures are written as SMILES. “And” between values parts separate entries of the source, which are not always exact repeats. Equal values may be shown once. Read-outs that look alike come from different tables or passages of the source.
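Also: KINOMEscan kinase panel screen.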

As to `CS(=O)(=O)c1ccc(-c2c(-c3ncn[nH]3)sc(N3CCOCC3)c2C#N)cc1`, the “%Inh” value stood at 0% in assay [1] (setting [6]); 0% in assay [2] (setting [6]); 98% in assay [3] (setting [6]); 0% in [4]; 100% in assay [5] (setting [6]); 10% in the assay on S6K1 (setting [6]). The “%Inh” value with SBK1 (setting [6]) was 0%; in the assay on SGK2 it was 0%; with SGK3 (setting [6]), 24%; in the assay with SGK, 0%; in the assay with SIK2 (setting [6]), 0%; in the assay on SIK, 39%. Further, the “%Inh” value is reported as 3% in the assay on SLK (setting [6]); 0% in the assay on SNARK (setting [6]); 7% in the assay with SNRK; 0% in the assay with SRC (setting [6]); 0% in the assay with SRMS; 0% in the assay with SRPK1 (setting [6]). For the same compound, the “%Inh” value in the assay with SRPK2 and with SRPK3 was 0% in each case.

Take `Cl.c1ccc(-c2n[nH]cc2-c2ccnc(-c3ccc(CN4CCOCC4)cc3)c2)nc1` [GW776245]: the “%Inh” value in assay [1] (setting [6]) was found to be 22%; in assay [2] (setting [6]) it was 0%; in [3] (setting [6]), 0%; in [4] it was 13%; in [5] (setting [6]), 49%; with S6K1 (setting [6]) it was 0%. In addition, the “%Inh” value in the assay on SBK1 (setting [6]) was determined as 0%; in the assay with SGK2, 0%; with SGK3 (setting [6]), 0%; with SGK, 0%; in the assay with SIK2 (setting [6]) it was 0%; with SIK, 23%. Also, the “%Inh” value is 0% with SLK (setting [6]); 0% in the assay with SNARK (setting [6]); 0% in the assay on SNRK; 15% in the assay with SRC (setting [6]); 0% with SRMS; 0% in the assay on SRPK1 (setting [6]). Also, the “%Inh” value in the assay on SRPK2 is reported as 0%; in the assay with SRPK3 it was 41%.

`COc1ccccc1-c1ccc2c(NC(=O)C3CC3)n[nH]c2n1` [SB-711239]: the “%Inh” value was found to be 7% in assay [1] (setting [6]); 0% in assay [2] (setting [6]); 0% in assay [3] (setting [6]); 4% in [4]; 22% in assay [5] (setting [6]); 7% in the assay on S6K1 (setting [6]). Further, the “%Inh” value with SBK1 (setting [6]) came to 68%; with SGK2, 4%; in the assay with SGK3 (setting [6]) it was 3%; in the assay on SGK, 0%; in the assay with SIK2 (setting [6]), 0%; with SIK, 3%. Besides, the “%Inh” value with SLK (setting [6]) is 8%; in the assay on SNARK (setting [6]), 8%; in the assay on SNRK it was 14%; in the assay on SRC (setting [6]), 6%; in the assay with SRMS, 0%; in the assay with SRPK1 (setting [6]), 0%. The “%Inh” value in the assay with SRPK2 was determined as 31%; with SRPK3 it was 13%.

Take `COc1cc2nccc(Nc3ccc(NC(=O)c4ccc(C)cc4)c(O)c3)c2cc1OC.Cl` [GW440132]: the “%Inh” value is listed as 4% in [1] (setting [6]); 4% in assay [2] (setting [6]); 0% in assay [3] (setting [6]); 0% in [4]; 0% in assay [5] (setting [6]); 0% in the assay on S6K1 (setting [6]). Further, the “%Inh” value is given as 10% in the assay on SBK1 (setting [6]); 5% in the assay on SGK2; 0% with SGK3 (setting [6]); 0% in the assay on SGK; 0% in the assay on SIK2 (setting [6]); 16% in the assay on SIK. For the same compound, the “%Inh” value turned out to be 44% in the assay on SLK (setting [6]); 0% in the assay on SNARK (setting [6]); 0% in the assay with SNRK; 20% in the assay on SRC (setting [6]); 71% in the assay on SRMS; 18% in the assay on SRPK1 (setting [6]). For the same compound, the “%Inh” value in the assay with SRPK2 and in the assay with SRPK3 was 0% throughout.

On to `Cc1nnc(-c2ccc3occ(-c4ccc(S(C)=O)cc4)c3c2)[nH]1` (stereo not shown), for which the “%Inh” value is reported as 5% in [1] (setting [6]); 0% in assay [2] (setting [6]); 7% in [3] (setting [6]); 0% in assay [4]; 36% in [5] (setting [6]); 4% with S6K1 (setting [6]). The “%Inh” value in the assay on SBK1 (setting [6]) was determined as 0%; with SGK2, 5%; with SGK3 (setting [6]), 17%; in the assay on SGK it was 1%; in the assay on SIK2 (setting [6]), 19%; in the assay with SIK, 7%. The “%Inh” value amounted to 50% in the assay on SLK (setting [6]); 11% in the assay with SNARK (setting [6]); 0% in the assay on SNRK; 9% in the assay with SRC (setting [6]); 0% in the assay with SRMS; 27% with SRPK1 (setting [6]). Besides, the “%Inh” value with SRPK2 and in the assay on SRPK3 was 0% in each case.

With `COc1cccc(NC(=O)NC2CCN(c3ccnc(Nc4ccc(F)cc4)n3)C2)c1` (stereo not shown) [GSK1379721], the “%Inh” value turned out to be 30% in [1] (setting [6]); 5% in assay [2] (setting [6]); 2% in assay [3] (setting [6]); 0% in assay [4]; 0% in assay [5] (setting [6]); 0% in the assay on S6K1 (setting [6]). Besides, the “%Inh” value is reported as 2% in the assay on SBK1 (setting [6]); 0% in the assay with SGK2; 0% with SGK3 (setting [6]); 5% in the assay with SGK; 0% in the assay on SIK2 (setting [6]); 0% with SIK. Further, the “%Inh” value in the assay on SLK (setting [6]), with SNARK (setting [6]), in the assay with SNRK, in the assay on SRC (setting [6]), with SRMS and with SRPK1 (setting [6]) was 0% in each case. Also, the “%Inh” value in the assay with SRPK2 is reported as 5%; with SRPK3, 0%.

`Cl.Oc1ccc(-c2nc(-c3ccccc3)[nH]c2-c2ccncc2)cc1` [SB-428218]: the “%Inh” value in assay [1] (setting [6]) turned out to be 0%; in [2] (setting [6]), 0%; in [3] (setting [6]) it was 8%; in assay [4] it was 0%; in [5] (setting [6]), 32%; with S6K1 (setting [6]) it was 14%. The “%Inh” value in the assay with SBK1 (setting [6]) worked out at 0%; in the assay on SGK2, 0%; with SGK3 (setting [6]) it was 0%; in the assay with SGK it was 7%; in the assay on SIK2 (setting [6]), 0%; in the assay with SIK, 0%. The “%Inh” value with SLK (setting [6]) was 28%; in the assay on SNARK (setting [6]), 0%; in the assay on SNRK, 5%; in the assay with SRC (setting [6]), 33%; with SRMS it was 7%; in the assay with SRPK1 (setting [6]), 0%. Also, the “%Inh” value in the assay with SRPK2 is 0%; in the assay with SRPK3, 3%.

`Cn1ccc2ncnc(Oc3ccc(Nc4nc5ccccc5[nH]4)cc3)c21`: the “%Inh” value (in assay [1] (setting [6]); in assay [2] (setting [6]); in [3] (setting [6]); in assay [4]; in [5] (setting [6]); in the assay on S6K1 (setting [6])) was 0% throughout. Besides, the “%Inh” value came to 0% in the assay with SBK1 (setting [6]); 0% in the assay with SGK2; 0% in the assay on SGK3 (setting [6]); 0% in the assay on SGK; 10% in the assay on SIK2 (setting [6]); 0% in the assay with SIK. In addition, the “%Inh” value with SLK (setting [6]) amounted to 14%; with SNARK (setting [6]), 0%; with SNRK, 0%; in the assay with SRC (setting [6]) it was 3%; with SRMS it was 0%; in the assay on SRPK1 (setting [6]), 0%. Further, the results for the “%Inh” value with SRPK2 and in the assay with SRPK3 were 7% and 0%, respectively.

For `CSc1nn2c(=O)cc(N3CCOCC3)nc2n1Cc1cccc(C(F)(F)F)c1C` [GSK2363608], the “%Inh” value was 0% and 5% in assay [1] (setting [7]); 0% and 16% in [2] (setting [7]); 10% and 0% in [3] (setting [7]); 0% in assay [4]; 3% and 0% in assay [5] (setting [7]); 3% and 10% in the assay with S6K1 (setting [7]). Besides, the “%Inh” value is 1% and 2% in the assay on SBK1 (setting [7]); 0% in the assay with SGK2; 6% and 4% in the assay on SGK3 (setting [7]); 0% with SGK; 4% and 0% in the assay on SIK2 (setting [7]); 0% in the assay on SIK. The “%Inh” value is 20% and 3% with SLK (setting [7]); 18% and 0% in the assay with SNARK (setting [7]); 0% in the assay on SNRK; 3% and 0% in the assay on SRC (setting [7]); 0% with SRMS; 34% and 16% in the assay with SRPK1 (setting [7]). The “%Inh” value in the assay with SRPK2 and with SRPK3 was 0% throughout.

Take `O=C(O)COc1ncnc2cc(-c3ccc4[nH]ncc4c3)sc12`: the “%Inh” value in [1] (setting [6]) is reported as 0%; in assay [2] (setting [6]) it was 26%; in assay [3] (setting [6]) it was 29%; in assay [4], 23%; in assay [5] (setting [6]) it was 15%; in the assay with S6K1 (setting [6]), 0%. In addition, the “%Inh” value in the assay on SBK1 (setting [6]) worked out at 45%; in the assay with SGK2 it was 9%; in the assay with SGK3 (setting [6]) it was 35%; in the assay with SGK, 4%; in the assay on SIK2 (setting [6]) it was 0%; with SIK it was 8%. In addition, the “%Inh” value is on record as 0% with SLK (setting [6]); 13% with SNARK (setting [6]); 11% in the assay with SNRK; 0% in the assay on SRC (setting [6]); 8% in the assay on SRMS; 0% with SRPK1 (setting [6]). Besides, the figures for the “%Inh” value in the assay with SRPK2 and with SRPK3 were 0% and 1%, respectively.

In the case of `Cl.O=C(Nc1cccc(-c2nn3ncccc3c2-c2ccnc(Nc3cccnc3)n2)c1)c1c(F)cccc1F` [GSK312879], the “%Inh” value in [1] (setting [6]) was determined as 6%; in [2] (setting [6]), 23%; in assay [3] (setting [6]), 10%; in assay [4], 12%; in assay [5] (setting [6]) it was 0%; in the assay with S6K1 (setting [6]), 14%. In addition, the “%Inh” value with SBK1 (setting [6]) was 41%; in the assay on SGK2 it was 1%; in the assay with SGK3 (setting [6]) it was 0%; with SGK, 0%; in the assay on SIK2 (setting [6]), 0%; in the assay with SIK, 0%. In addition, the “%Inh” value in the assay on SLK (setting [6]) turned out to be 17%; in the assay on SNARK (setting [6]), 0%; with SNRK it was 0%; with SRC (setting [6]), 13%; with SRMS, 5%; with SRPK1 (setting [6]), 30%. The “%Inh” value is reported as 0% in the assay with SRPK2 and 7% with SRPK3.
